The text below walks through data of ChEMBL document CHEMBL3433997, “St. Jude Leishmania screening dataset” (2016).

Common to all, as to format: functional
The target of assay [1] is Solute carrier family 2, facilitated glucose transporter member 1 (Homo sapiens) (UniProt P11166). Briefly: ST_JUDE_LEISH: Cytotoxicity at 2uM final concentration against transgenic Leishmania Mexicana promastigotes LmGLUT1 that are glucose transport deficient and complemented with the human glucose transporter GLUT1. Activity is measured by DNA content using SYBR green in vitro.

For assay [2], the target named is Hexose transporter 1 (Plasmodium falciparum) (UniProt O97467). Kind of assay: ST_JUDE_LEISH: Cytotoxicity at 2uM final concentration against transgenic Leishmania Mexicana promastigotes LmPfHT that are glucose transport deficient and complemented with the Plasmodium falciparum hexose transporter. Activity is measured by DNA content using SYBR green in vitro.
The target of assay [3] is Glucose transporter (Leishmania mexicana) (UniProt O61059). Briefly: ST_JUDE_LEISH: Cytotoxicity at 2uM final concentration against transgenic Leishmania Mexicana promastigotes LmGT2 that are glucose transport deficient and complemented with the L. Mexicana glucose transporter 2. Activity is measured by DNA content using SYBR green in vitro.

Each structure is given as a SMILES string.

Sequence of Solute carrier family 2, facilitated glucose transporter member 1 (Homo sapiens) (P11166 whole entry): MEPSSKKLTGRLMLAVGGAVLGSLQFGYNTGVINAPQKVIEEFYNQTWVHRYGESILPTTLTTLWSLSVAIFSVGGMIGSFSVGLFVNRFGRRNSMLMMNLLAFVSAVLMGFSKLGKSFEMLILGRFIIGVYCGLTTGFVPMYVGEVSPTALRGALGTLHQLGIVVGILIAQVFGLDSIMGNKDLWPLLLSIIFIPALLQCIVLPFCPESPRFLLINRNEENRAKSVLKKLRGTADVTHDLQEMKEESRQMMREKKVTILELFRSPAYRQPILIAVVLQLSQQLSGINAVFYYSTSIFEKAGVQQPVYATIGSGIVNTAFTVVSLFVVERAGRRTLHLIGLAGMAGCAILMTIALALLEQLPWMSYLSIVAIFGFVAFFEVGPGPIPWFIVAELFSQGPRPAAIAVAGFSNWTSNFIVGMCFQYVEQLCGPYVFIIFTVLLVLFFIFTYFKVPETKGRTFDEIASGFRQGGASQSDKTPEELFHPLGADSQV

For the molecule `CC(=O)Oc1c(C(=O)C2CCC(C(C)(C)C)CC2)c(OC(C)=O)c2ccccc2c1OC(C)=O` (configuration not stated), the inhibition in assay [1] worked out at 8.82%; in assay [2], 11.5%; in assay [3], 7.73%.

As to `CCCc1cc(Cc2cnc(N)nc2N)ccc1OCCCCCC(=O)O`, the inhibition in assay [1] turned out to be 1.42%; in assay [2], 2.24%; in assay [3] it was 1.32%.

For the molecule `CN(C)CCC1CCN(CCS(=O)(=O)c2cccc(Nc3ccc(-c4cccc(F)c4)cn3)c2)CC1`, the inhibition was -0.27% in assay [1], 3.28% in assay [2] and 3.78% in assay [3].

`CC1(C)CCC(C)(C)c2c1ccc(C1CCN(CCCCNC(=O)c3ccc(-c4ccc(C#N)cc4)cc3)CC1)c2O`: the inhibition in assay [1] was found to be 0.66%; in assay [2], 0.22%; in assay [3], 0.63%.

Take `O=C(NCCc1ccccc1)N(Cc1ccccc1-c1ccc(CNCCc2ccccc2)cc1)C1CCN(Cc2ccccc2)CC1`: the inhibition in assay [1] was found to be 7.2%; in assay [2] it was 8.75%; in assay [3], 3.55%.

`Cn1cnc2nc(NCCc3ccccc3)nc(NCc3cccc4ccccc34)c21`: the inhibition was 0.91% in assay [1], 1.38% in assay [2] and -1.12% in assay [3].

For `CN1CCN(c2cc3c(cc2Cl)CCN3C(=O)Cc2ccc(NC(=O)Nc3cccc4ccccc34)cc2)CC1`, the inhibition is 0.87% in assay [1], 1.55% in assay [2] and -1.64% in assay [3].

For the molecule `COc1ccc(-c2onc(C(F)(F)F)c2-c2ccc(Br)cc2)c(O)c1`, the results for the inhibition in assay [1], in assay [2] and in assay [3] were 2.09%, 2.27% and 1.56%, respectively.

Turning to `CCc1cc2c(Sc3nc4ccccc4[nH]3)ncnc2s1`, the inhibition in assay [1] was 0.94%; in assay [2], 0.97%; in assay [3] it was -0.12%.

Regarding `Nc1nccc(-c2ccc3c(-c4cccc(F)c4)cnc(N)c3c2)n1`, the inhibition in assay [1] was -0.44%; in assay [2] it was 3.51%; in assay [3], -0.84%.

As to `COc1cccc(CCN(Cc2ccccc2-c2ccc(CNC3CC(C)(C)NC(C)(C)C3)cc2)C(=O)NC2CCCCC2)c1`, the inhibition in assay [1] worked out at 0.9%; in assay [2], 0.87%; in assay [3] it was 2.67%.

Regarding `CCC[C@@H]([C@@H](CC1CCCCC1)C(=O)N[C@H](C(=O)Nc1nccs1)C(C)(C)SCCOCCOCC)N(O)C=O`, the inhibition in assay [1] worked out at 6.4%; in assay [2] it was 5.16%; in assay [3] it was 5.39%.

In the case of `Cc1cc(N2CCC(NS(=O)(=O)c3cccc4cccnc34)CC2)nc(Nc2cccc(C#N)c2)n1`, the figures for the inhibition in assay [1], in assay [2] and in assay [3] were 51.5%, 54.4% and 44.4%, respectively.

For `CC(=O)Nc1ccc(CN(Cc2ccc(F)cc2)Cc2cccc(Oc3ccccc3)c2)cc1`, the inhibition stood at 3.19% in assay [1], 1.73% in assay [2] and 0.56% in assay [3].

In the case of `COc1ccc(-c2cnc3[nH]cc(-c4ccncc4)c3c2)cc1OC`, the inhibition in assay [1] amounted to 68.3%; in assay [2], 72.8%; in assay [3], 65.3%.

Consider `CCOc1cccc(C(=O)Nc2nonc2-c2ccc(OC)c(OC)c2)c1`, for which the results for the inhibition in assay [1], in assay [2] and in assay [3] were 10.3%, 9.2% and 7.57%, respectively.

For the molecule `CCCCCCCCS(=O)(=O)NCCCC1CCN(CCCCCNC(=O)C=Cc2ccc(Cl)c(Cl)c2)CC1`, the results for the inhibition in assay [1], in assay [2] and in assay [3] were 2.57%, -0.32% and 2.95%, respectively.

In the case of `O=C(Nc1ccsc1)Nc1cccc(-c2cccc(-c3nc4cc(F)ccc4[nH]3)c2)c1`, the inhibition in assay [1] is 2.33%; in assay [2], 2.8%; in assay [3], -5.19%.

Regarding `CC(=O)Nc1ccc2[nH]cc(C3CCN(CC4CCC(NC(=O)/C=C/c5ccc(Cl)c(Cl)c5)CC4)CC3)c2n1` (configuration not stated), the inhibition in assay [1] is -0.73%; in assay [2], 0.9%; in assay [3] it was -2.32%.

For the molecule `CCCCN(C)CC#Cc1ccc2[nH]c(C)c(Cl)c(=O)c2c1`, the inhibition in assay [1] stood at 3.48%; in assay [2], 3.22%; in assay [3], 2.37%.

Regarding `O=C(Nc1ccccc1)c1c[nH]cn1`, the inhibition in assay [1] is 0.43%; in assay [2], 2.14%; in assay [3], -0.23%.

In the case of `CCOc1ccc(C(C)NC(=O)Cc2ccccc2F)cc1OCC` (configuration not stated), the inhibition in assay [1] is 3.49%; in assay [2], 2.75%; in assay [3] it was -0.15%.

For the molecule `COc1ccc(NC(=O)Nc2cccc(-c3ccc(-c4nc5cc(C(F)(F)F)ccc5[nH]4)cc3)c2)cc1`, the inhibition was 0.43% in assay [1], -0.19% in assay [2] and -2.91% in assay [3].

Consider `O=C(Nc1ccc(Cl)cc1)N(CC1CC2CCC(C1)N2Cc1ccc(C(F)(F)F)cc1)c1ccc(N2CCOCC2)c(F)c1` (configuration not stated), for which the inhibition came to 6.73% in assay [1], 5.58% in assay [2] and 8.78% in assay [3].

On to `O=C(CSc1nc2ccc([N+](=O)[O-])cc2s1)Nc1ccccc1-c1ccccc1`, for which the inhibition is -0.42% in assay [1], -0.44% in assay [2] and -1.03% in assay [3].

For `Nc1nc(N)c2c3c(cnc2n1)CCCC3`, the inhibition was found to be 9.74% in assay [1], 9.11% in assay [2] and 10.8% in assay [3].

As for `Cc1cc(NC(=O)c2cccs2)ccc1OC1CCN(Cc2ccccc2)C1` (configuration not stated), the inhibition in assay [1] was 0.25%; in assay [2], -0.44%; in assay [3], 1.56%.

Take `CCC(C)c1cnc2nc(N)nc(N)c2c1C` (configuration not stated): the inhibition in assay [1] came out at 1.18%; in assay [2] it was 1.66%; in assay [3] it was 2.42%.

Consider `COc1cc(-c2cnc(N)c(-c3nc4ccccc4[nH]3)c2)cc(OC)c1OC`, for which the inhibition came to 5.26% in assay [1], 9.19% in assay [2] and 1.47% in assay [3].

On to `COc1cccc(NC(=O)[C@H](C(C)C)n2c(=O)[nH]c3ccccc3c2=O)c1`, for which the inhibition in assay [1] is 1.34%; in assay [2] it was 0.97%; in assay [3], 5.04%.

Take `CCOc1c(CNCCCCCCNCc2ccc3ccccc3c2OCC)ccc2ccccc12`: the inhibition came to 3.4% in assay [1], 4.82% in assay [2] and 1.99% in assay [3].

In the case of `CCc1nc(N)nc(N)c1-c1ccc(C(C)C)cc1`, the inhibition in assay [1] stood at 2.65%; in assay [2], 2.31%; in assay [3], 2.86%.

For `c1ccc(C2CCN(Cc3ccc(-c4c[nH]c5nc(NC6CCCC6)ncc45)cc3)CC2)cc1`, the inhibition in assay [1] is 2.79%; in assay [2] it was 2.07%; in assay [3], 1.65%.

Turning to `CCCc1ccc(NC(=O)c2cccc(CN3CCCN(Cc4cccc(C#N)c4)CC3)c2)cc1`, the figures for the inhibition in assay [1], in assay [2] and in assay [3] were 3.6%, -0.3% and 1.95%, respectively.
